Screens deposited in PubChem by several laboratories.
Efa HMGR inh: E. faecalis class II HMG-CoA reductase inhibition; 0.41% of 190,000 active; AID 1066; inhibition, % at 10 µM; purified E. faecalis HMGR, NADPH absorbance 340 nm kinetic;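 active means inhibition above a set limit, the median over all tested compounds plus 3 SD, cut at about 9.5% in these data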;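 further: enzyme runs in reverse so mevalonate oxidation gives rising NADPH absorbance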
dFosB activator: activators of mouse delta FosB homodimer. 0.99% of 340,000 active. activation, % at 25 µM. purified delta FosB, TAMRA-CDK5 oligo fluorescence polarization; percent of positive-control signal above neutral wells. AID 493131;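 active means mean activation above about 17%, with every replicate also reaching it, limit read from the data, passing the limit was not always enough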
p47phox inh: blocks human p47phox regulatory protein of NADPH oxidases; 0.53% of 220,000 active; p47phox/p22phox peptide binding, fluorescence polarization, 2 h; P14598; inhibition, % at 24.7 µM;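 active means inhibition above about 30%, limit read from the data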
Target sequence (P14598 whole entry, looked up): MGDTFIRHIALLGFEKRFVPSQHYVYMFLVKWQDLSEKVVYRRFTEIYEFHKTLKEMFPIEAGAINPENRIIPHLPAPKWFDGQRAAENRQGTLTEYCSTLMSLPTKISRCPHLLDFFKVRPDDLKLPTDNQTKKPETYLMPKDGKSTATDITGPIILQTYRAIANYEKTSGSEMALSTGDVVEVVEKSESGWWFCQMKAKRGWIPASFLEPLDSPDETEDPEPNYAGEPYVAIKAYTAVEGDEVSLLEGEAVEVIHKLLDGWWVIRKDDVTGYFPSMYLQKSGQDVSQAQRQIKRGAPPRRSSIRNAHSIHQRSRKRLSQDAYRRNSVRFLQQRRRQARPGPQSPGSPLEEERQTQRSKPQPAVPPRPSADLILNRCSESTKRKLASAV
14-3-3 Bad inh: disrupts binding of bovine 14-3-3 zeta to phospho-Bad peptide | AID 781 | 0.71% of 220,000 active | P63103 | TR-FRET 14-3-3zeta/Dy647-pBad peptide displacement, 1 h | inhibition, % at 21.7 µM;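 active means inhibition above about 70%, limit read from the data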
Hits are given with their value; . = inactive; / = not tested or not shown; [ ] = another dose, or the depositor's remark. A selection: hits, their analogues and other compounds. The true share with any hit is near 1.9%.

SMILES	Efa HMGR inh	dFosB activator	p47phox inh	14-3-3 Bad inh
COC(=O)Cn1c(=NC(=O)c2sc3ccccc3c2Cl)sc2cc(S(N)(=O)=O)ccc21	.	.	.	86.1[fluorescence artefact?]
Cc1ccc(OCC(=O)NC2=NCCS2)cc1	.	.	47	.
Oc1ccc(/C=N/Nc2ncc(Cl)cc2Cl)cc1	/	.	/	/
CCC(Sc1ccc2nnc(-c3cccnc3)n2n1)C(=O)OC (stereo not drawn)	9.6	.	.	.
CCc1ccccc1NC(=O)CN(C)C(=O)CSc1nnc(Nc2cccc(C)c2C)s1	.	.	.	.
COc1ccc2nc(-n3c(O)c(C4=c5ccccc5=NC4=O)[nH]c3=S)sc2c1	.	.	.	96.4[fluorescence artefact?]
CC(C)(C)C(=O)Nc1cc(C(F)(F)F)ccc1-n1ccnc1	13	.	.	.
COC(=O)C1=C(C)N(Cc2ccco2)C(=O)/C1=C\c1ccc([N+](=O)[O-])cc1	10.1	.	.	.
Cc1ccc(-n2c(CSc3nc(C)cc(C)n3)nnc2SCC(=O)Nc2nccs2)cc1	/	.	36	.
c1cc2c3c(cccc3c1)C(N1CCOCC1)=N2	/	.	.	.
O=C(CCCN1C(=O)S/C(=C/C=C/c2ccccc2)C1=O)Nc1ccc(C(=O)O)cc1	/	.	/	/
CN(Cc1ccccc1)C(=O)COC(=O)c1ccc(Br)o1	/	.	/	/
O=C(Nc1cc(S(=O)(=O)Nc2ccccc2Cl)ccc1O)c1sc2cc(Cl)ccc2c1Cl	.	100.8	.	.
COC(=O)c1ccc(NC(=O)N2CCOCC2)cc1	.	.	.	.
O=c1[nH]c(-c2ccccc2Cl)nc2c1sc(=S)n2-c1ccccc1	.	.	.	71
Cc1ccc(CNC(=O)C(NS(=O)(=O)c2ccc3nc(C)sc3c2)C(C)C)cc1 (stereo not drawn)	.	.	.	.
Cn1ccnc1C(=O)c1cccc([N+](=O)[O-])c1	.	.	.	91
Cc1ccc(-c2csc(N3CCN(c4cc5c(cc4Cl)nc(-c4ccncc4)n5CCN4CCCCC4)CC3)n2)cc1	/	22	/	/
CSc1ccccc1NC(=O)CN(C)Cc1cccc(Cl)c1	.	.	.	72
CN1C(=O)C(O)(CC(=O)/C=C\c2ccc3c(c2)OCO3)c2ccccc21 (stereo not drawn)	10.6	.	.	.
O=C(O)c1cc(-c2ccccc2)n(-c2ccccc2C(=O)O)n1	9.6	.	.	.
O=C(NCc1ccccn1)C(=O)C1C(=O)Nc2ccccc21 (stereo not drawn)	.	.	39	.
CN(C)C(=O)CSc1n[nH]c(=O)[nH]c1=O	19.7	.	.	.
CCOc1ccc(-c2nnn(CC(=O)NCc3ccc4c(c3)OCO4)n2)cc1	.	.	.	.
O=C(CSc1ccsc1[N+](=O)[O-])Nc1cc(F)ccc1F	.	.	.	83.3
SMILES	Efa HMGR inh	dFosB activator	p47phox inh	14-3-3 Bad inh
COCCCC1CCN(C(=O)C2CCC(=O)N(Cc3cccc(F)c3)C2)CC1 (stereo not drawn)	/	.	/	/
COc1cccc(-n2c(SCC(=O)N3CCc4ccccc43)nnc2-c2c[nH]c3ccccc23)c1	.	.	.	.
CC(C)CCn1nnnc1C(c1ccc(N(C)C)cc1)N1CCN(C(=O)c2ccco2)CC1 (stereo not drawn)	.	.	.	.
O=C(Nc1ccccc1F)c1ccc(-c2cccc([N+](=O)[O-])c2)o1	/	.	/	/
Cc1cc2cc(CNC(=O)CCC(=O)O)ccc2[nH]1	.	.	.	.
CN(C)S(=O)(=O)n1cc(/C=C(\NC(=O)c2ccccc2)C(=O)N2CCOCC2)c2ccccc21	/	.	/	/
O=C(NCc1ccco1)/C(=C\c1ccco1)NC(=O)c1cccs1	.	.	.	.
CC(C)c1ccc(C2NC(=O)CCC2[N+](=O)[O-])cc1 (stereo not drawn)	10.1	.	.	.
Cc1ccc(C(=O)COc2ccc3c(C)cc(=O)oc3c2)cc1	/	.	/	/
O=C(CSc1ncccn1)Nc1ccc2[nH]c(=O)[nH]c2c1	/	.	/	/
COc1ccccc1N1CCN(Cc2cc(Br)c(O)c3ncccc23)CC1	.	.	.	.
COc1ccc(CNC(=O)Cn2cc(C(F)(F)F)ccc2=O)cc1OC	/	.	/	/
COc1cc(OC)cc(C(=O)N2CCN(C3CCN(Cc4ccccc4)CC3)CC2)c1	.	.	.	72.7
CCN(CC(=O)NCc1cccs1)C(=O)c1cc(=O)[nH]c2ccccc12	/	.	/	/
CCn1c(SCC(=O)N/N=C/C=C/c2ccco2)nnc1-c1ccc(OC)cc1	.	.	.	80[fluorescence artefact?]
CCOC(=O)Cn1c(=NC(=O)CSC(C)=O)sc2cc(OC)ccc21	.	.	.	.
O=C(Cn1nnc(-c2ccc(NC(=O)c3ccccc3F)cc2)n1)NCc1ccc(F)cc1	/	.	.	.
O=C1c2ccccc2C(=O)N1CCN1CCCCC1	18.9	.	.	.
O=C(N/N=C1\CCc2ccccc21)c1ccc(O)cc1	12	.	.	.
COc1ccc(-c2nn(-c3ccccc3)cc2/C=C/C(=O)N(C)CC(=O)Nc2cccc(F)c2)cc1OC	/	.	/	/
Fc1ccccc1/C=N/Nc1ncnc2ccccc12	.	.	.	.
CCOc1cc(-n2cnnn2)c(OCC)cc1NC(=O)c1cnccn1	/	.	/	/
O=C(N/N=C/c1ccccc1C(=O)O)c1cc(-c2ccc3c4c(cccc24)CC3)n[nH]1	12.7	.	.	.
Cc1sc2nc(SC3CCOC3=O)n(Cc3ccccc3)c(=O)c2c1C (stereo not drawn)	.	.	.	.
Cc1c(C)n(CC(O)CN2CCOCC2)c2ccccc12 (stereo not drawn)	.	.	66	.
SMILES	Efa HMGR inh	dFosB activator	p47phox inh	14-3-3 Bad inh
Cn1nccc1C(=O)Nc1ccccc1C(=O)O	.	.	177.7	.
CCOC(=O)c1ccc(N2C(=O)CC(Nc3ccc(O)cc3)C2=O)cc1 (stereo not drawn)	/	.	34.7	.
O=S(=O)(Nc1nc(-c2sccc2Cl)cs1)c1cc(Cl)ccc1Cl	.	.	.	87.5
COC(=O)c1cccc(NC(=O)c2ccco2)c1	.	.	.	.
CCN(CC)c1ccc(NC(=O)CSc2ccsc2[N+](=O)[O-])c(C)c1	.	.	.	.
COc1ccc(C(C(=O)NCC2CCCO2)N(Cc2cccs2)C(=O)c2snc(C(N)=O)c2N)cc1OC (stereo not drawn)	/	.	/	/
CCCNC(=O)Nc1cc(S(=O)(=O)CC)ccc1O	/	.	.	.
Cc1ccc(-n2sc3ccccc3c2=O)cc1	.	.	101.2	.
Cc1cc(NC(=O)c2cccnc2)ccc1NC(=O)c1cc2ccccc2o1	/	.	/	/
Cc1ccc(C(=O)Cn2cnc3ccccc3c2=O)cc1	10	.	.	.
O=C(COC(=O)c1ccc2ncsc2c1)Nc1ncc(Cl)cc1Cl	.	.	.	73[fluorescence artefact?]
COc1ccc(/C=N\NC(=O)c2ccccc2[N+](=O)[O-])cc1COc1c(F)c(F)c(F)c(F)c1F	/	.	/	/
Nc1nonc1-n1nnc(C(=O)N/N=C/c2ccc(F)cc2)c1-c1ccc2c(c1)OCO2	/	.	/	/
CC1CCN(CCCNC(=O)c2ccc(CS(=O)(=O)Cc3ccccc3F)o2)CC1	.	.	.	.
CCC(NC(=O)COc1ccc([N+](=O)[O-])cc1)c1ccccc1 (stereo not drawn)	.	/	.	.
O=C(O)c1ccc(Cl)c(S(=O)(=O)Nc2ccc3cn[nH]c3c2)c1	.	.	.	.
